This is a sample that favours compounds with a hit; in the whole collection about 11% have one here.
PNC assembly inh: blocks assembly of the perinucleolar compartment | activity change (PNC), negative = inhibition, % at 10 µM | 140,000 compounds, 3.1% hits | PC3M PTB-GFP, PNC prevalence imaging, 16 h; hits give low values;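 active means readout at or below -70, meaning at least 70% loss of cells showing the perinucleolar compartment, a nuclear body marking cancer cells; inconclusive means readout between -30 and a set limit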;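 further: plate controls were DMSO wells for no effect and camptothecin positive control wells for full effect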
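Read-out is percentage of cells bearing a perinucleolar compartment, from automated 20x imaging of fixed, Hoechst-stained PC3M PTB-GFP cells. Cells were seeded 4 h, then exposed 16 h to compound (23 nl of library stock) in duplicate plates.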
ALDH1A1 block: inhibitors of human aldehyde dehydrogenase 1A1. P00352. Purified ALDH1A1, NADH fluorescence, propionaldehyde substrate. Potency, µM (top dose mostly 75.3 µM), for inactives: at the top dose activity, negative = inhibition, actives largely listed as inhibitors. 220,000 compounds, 7.3% hits. AID 1030;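 further: potency means the concentration at half of the fitted maximal effect; plate controls were no enzyme wells and a reference inhibitor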
HPGD block: HPGD (human) dehydrogenase inhibition; 150,000 compounds, 4.3% hits; P15428; purified HPGD, NADH fluorescence kinetic, PGE2 substrate; Potency, µM, without a hit: at the top dose activity change, negative = inhibition, actives largely listed as inhibitors; further: potency means the concentration at half of the fitted maximal effect
Target sequence (P15428 whole entry, looked up): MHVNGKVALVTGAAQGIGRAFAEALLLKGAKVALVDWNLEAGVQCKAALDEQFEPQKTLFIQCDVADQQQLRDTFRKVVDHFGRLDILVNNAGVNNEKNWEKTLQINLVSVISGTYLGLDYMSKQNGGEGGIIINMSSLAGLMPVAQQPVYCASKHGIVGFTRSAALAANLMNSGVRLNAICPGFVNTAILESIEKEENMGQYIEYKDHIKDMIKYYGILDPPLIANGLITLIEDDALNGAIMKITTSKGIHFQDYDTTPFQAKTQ
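20 nM HPGD preincubated 15 min at room temperature with compound in 50 mM Tris-HCl pH 8, 0.01% Tween 20. Started with 1 mM NAD+ and 30 uM prostaglandin E2; NADH fluorescence (360/450 nm) read 5 times over 30-s intervals, last minus first.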
The depositor's hits bear a star; ? = inconclusive; · = no result shown; [ ] = remark or other dose. Unless noted, the call rests on the fitted dose curve; in most records, active means well fitted inhibition curve with a large enough effect (not every such curve was filed as active); inconclusive means small, poorly fitted or top-dose-only effect, or another doubt; inactive means no such curve, though single readings can be large or run the other way. Unless noted, on the % scale 0 is the no-effect control and ±100 the full control effect.

SMILES	PNC assembly inh	ALDH1A1 block	HPGD block
CN(C)Cc1ccccc1-c1cc(NCc2cccs2)ncn1	·	8%	·
CCCC1=C(C(=O)OCC)C(c2ccc(OC)c(C)c2OC)C(C#N)=C(N)O1 (stereo not drawn)	?	1%	-14%
O=C(/C=C/c1ccco1)NCC1(c2ccccc2)CCCC1	-109*	?	-10%
Cc1nc2ncnn2c(N2CCN(c3cccc(C(F)(F)F)c3)CC2)c1C	?	-2%	-29%
O=C(NN=C1CCCC1)c1[nH]c2ccc(Cl)cc2c1-c1ccccc1	·	11µM*	·
O=C(Nc1ccc2c(c1)CCC2)C1CCN(c2c3c(nc4ncnn24)CCC3)CC1	19	16µM*	?
COc1ccccc1CNC(=O)CCS(=O)(=O)c1cccc2nonc12	-22	18µM*	-14%
C=CCc1cccc(C2C(C)CCC3C(=O)N4C(CCC(C)C4c4cccc(CC=C)c4)C(=O)N32)c1 (stereo not drawn)	·	6.3µM*	·
Cc1ccc(C)c(Oc2nnnn2-c2ccccc2)c1	?	-16%	-12%
O=c1ccn([C@@H]2O[C@H](COP(=O)(O)O)[C@@H](O)[C@H]2O)c(=O)[nH]1	·	-5%	·
N#C/C(=N/Nc1ccc(S(=O)(=O)N2CCOCC2)cc1)C(N)=O	·	-5%	·
CCCCN1C(=O)C(NC(=O)CC(C)C)(C(F)(F)F)C2=C1CC(C)(C)CC2=O (stereo not drawn)	20	30%	1%
COc1ccc(CN(C(=O)CSc2nnc(-c3ccccc3F)o2)c2ccc(F)cc2)cc1	-2	?	?
Cc1nc(SCC(=O)c2cccc([N+](=O)[O-])c2)n[nH]1	5	?	-28%
COc1ccc(Cc2noc(CN(C)CC(O)c3ccccc3)n2)cc1OC (stereo not drawn)	·	-8%	·
O=C1CC(N2CCN(c3ccccn3)CC2)C(=O)N1CC(c1ccccc1)c1ccccc1 (stereo not drawn)	-28	3.2µM*	-27%
O=S1(=O)CC(O)C(N2CCC(c3ccccc3)CC2)C1 (stereo not drawn)	?	15%	-10%
O=C(NC(=S)Nc1cc(-c2nc3ccccc3[nH]2)ccc1Cl)c1ccc2c(c1)OCO2	-1	8.9µM*	20µM*
CCOC(=O)c1c(C)[nH]c(C)c1C(=O)CSc1nc2ccccc2c(=O)n1-c1ccc(F)cc1	·	-11%	·
Cc1nn(-c2ccccn2)c(C)c1Oc1ccccc1O	-21	-8%	14µM*
CCOC(=O)c1sc(NC(=O)CCCn2nc([N+](=O)[O-])cc2C)c(C(=O)OCC)c1C	-8	-7%	-4%
Cc1nc(NC(=O)/C=C/c2ccccc2)n[nH]1	-13	-6%	-1%
O=C1c2oc3ccccc3c(=O)c2C(c2cccc(F)c2)N1CCCO (stereo not drawn)	19	14µM*	1%
COc1ccc(-c2[nH]ncc2-c2csc(C)n2)c(O)c1	-91*	9%	-13%
COc1cc(OC)c2c(c1Cl)O[C@@]1(C2=O)[C@H](C)CC(=O)C[C@@H]1OC	·	?	-28%
SMILES	PNC assembly inh	ALDH1A1 block	HPGD block
CCCCC(CC)CNC(=O)Cn1c(=S)[nH]c2ncccc2c1=O (stereo not drawn)	·	2%	·
Cc1ccc(C(=O)NC(=S)N2CCN(C(=O)OC(C)(C)C)CC2)cc1Br	·	-11%	·
CCn1c2ccccc2c2cc(NC(=O)CSc3nnc(-c4ccccc4)o3)ccc21	17	?	-13%
CC(C)=NOCc1ccc(-c2cn([C@@H]3COC[C@H]3O)nn2)cc1	38	15%	-8%
O=C(c1ccco1)N1CCN(C(c2ccc(Cl)cc2)c2nnnn2Cc2ccccc2)CC1 (stereo not drawn)	-4	?	-2%
Cc1nnc(NC(=O)c2c(-c3ccccc3)noc2C)s1	-4	7%	-6%
CCOC(=O)CSC1=NC(=O)/C(=C/c2ccc(OC)cc2)S1	-91*	?	13µM*
CC(=O)[C@@]1(N=Nc2ccc(S(N)(=O)=O)cc2)CCOC1=O	·	?	-9%
O=S(=O)(Nc1ccc(N2CCCCC2)cc1)c1cccs1	41	-2%	25µM*
O=C(c1cnn2c(C(F)F)cc(-c3ccccc3)nc12)N1CCc2ccccc2C1	·	-13%	·
S=c1[nH]c2ccc(Cl)cc2s1	·	1.3µM*	·
COc1ccc(CCC(=O)NC2=NCCS2)cc1OC	-100*	12%	-1%
CSc1ccc(/C=C/C(=O)c2ccc(O)cc2)cc1	69	18µM*	-28%
Cc1ccc(Sc2nnc(Cc3ccccc3)c3ccccc23)cc1	-21	28µM*	-29%
COc1ccc(S(=O)(=O)N2CCC(C(=O)Nc3ccc4c(c3)OCCO4)CC2)cc1OC	15	-15%	-3%
CC(C)(C)C1=Nn2c(nnc2C2CCCCC2)SC1	-12	?	-22%
CCOC(=O)Nc1cccc(C(=O)O)c1	-104*	6%	1%
CC1=C(C(=O)N(C)C)C(c2ccc(Cl)c(Cl)c2)NC(=O)N1 (stereo not drawn)	?	-3%	-11%
COc1ccc(-n2nnnc2SCC(=O)Nc2cccc(NC(C)=O)c2)cc1OC	-8	2%	?
COc1ccccc1/C=N/NC(=O)c1nnn(-c2nonc2N)c1CSC1=NCCS1	-3	?	?
CC(C)CC1c2[nH]c3ccccc3c2CCN1C(=O)CCC(=O)N(C)C (stereo not drawn)	·	5%	·
C(=N\Nc1nc(Nc2ccccc2)nc(N2CCCCC2)n1)/c1ccco1	·	-6%	·
CC(=O)Nc1ncc2c(n1)CC(c1ccco1)CC2=O (stereo not drawn)	-29	-12%	-7%
CS/C(=N\S(=O)(=O)c1ccc(Cl)cc1)c1ccccc1	0	-1%	-20%
COc1cc(OC)cc(C2=NCCN2)c1	·	5%	·
SMILES	PNC assembly inh	ALDH1A1 block	HPGD block
CS(=O)(=O)N1CCC(C(=O)NCCC2=CCCCC2)CC1	-14	?	-4%
CCc1cc(=O)oc2cc(C)c(CN3CCCCC3)c(O)c12	1	?	-8%
COc1cccc(/C=N/Nc2snc(SC)c2C#N)c1O	0	-11%	-4%
O=S1(=O)N=C(Nc2ccc(N3CCOCC3)cc2)c2ccccc21	6	0%	1%
CC(C)(C)NC(=O)NC(=O)CN1CCN(c2ncc(C(F)(F)F)cc2Cl)CC1	4	28µM*	-21%
Nc1c(-c2ccccc2)c(CSc2nc3ccccc3[nH]2)nn1-c1ccc(C(=O)O)cc1	?	0%	·
CN1CCc2cc(O)c(O)cc2C(c2ccccc2)C1 (stereo not drawn)	·	-3%	8%
CCOC(=O)CSC1=C(C#N)C(c2ccc(F)cc2)C(C(C)=O)=C(C)N1 (stereo not drawn)	-16	22µM*	-27%
CC1CC(C)CN(CC(=O)NC(c2ccccc2)c2ccccc2)C1 (stereo not drawn)	·	11µM*	·
O=C(CSc1nnnn1-c1ccccc1)N1CCc2ccccc2C1	-25	20µM*	-10%
Cc1ccc(-c2nnc(Cc3ccc(Cl)cc3)o2)cc1	?	1%	-18%
CCOC(=O)c1ccc(N2Cc3cc(C)c(C)cc3C2)cc1O	19	6%	-14%
CCN1C(=S)SC(=O)C1=C1C=C(C)OC(C)=C1	28	-2%	-12%
CCCC1c2c(ccc3ccccc23)Oc2ccc3ccccc3c21	·	-8%[13.5 µM]	-6%
COc1ccc(CCNC(=O)Cn2cc(C(F)(F)F)cc(Cl)c2=O)cc1OC	5	3%	-5%
Cc1ccc(OCC(=O)NC(=S)Nc2ccc3c4c(cccc24)CC3)cc1	-12	10µM*	-12%
COC(=O)N/N=C\c1c(C)[nH]n(-c2ccccc2)c1=O	·	-14%	·

Assay outcomes: PubChem, National Center for Advancing Translational Sciences (NCATS)
